# ChEMBL document CHEMBL2218924, “A broad activity screen in support of a chemogenomic map for kinase signalling research and drug discovery” (Biochem J, 2013)
# How the values were obtained:
# [1] = target: T1, Serine/threonine-protein kinase TBK1 (Homo sapiens) (UniProt Q9UHD2); details: at 10 µM
# T1 sequence (whole entry): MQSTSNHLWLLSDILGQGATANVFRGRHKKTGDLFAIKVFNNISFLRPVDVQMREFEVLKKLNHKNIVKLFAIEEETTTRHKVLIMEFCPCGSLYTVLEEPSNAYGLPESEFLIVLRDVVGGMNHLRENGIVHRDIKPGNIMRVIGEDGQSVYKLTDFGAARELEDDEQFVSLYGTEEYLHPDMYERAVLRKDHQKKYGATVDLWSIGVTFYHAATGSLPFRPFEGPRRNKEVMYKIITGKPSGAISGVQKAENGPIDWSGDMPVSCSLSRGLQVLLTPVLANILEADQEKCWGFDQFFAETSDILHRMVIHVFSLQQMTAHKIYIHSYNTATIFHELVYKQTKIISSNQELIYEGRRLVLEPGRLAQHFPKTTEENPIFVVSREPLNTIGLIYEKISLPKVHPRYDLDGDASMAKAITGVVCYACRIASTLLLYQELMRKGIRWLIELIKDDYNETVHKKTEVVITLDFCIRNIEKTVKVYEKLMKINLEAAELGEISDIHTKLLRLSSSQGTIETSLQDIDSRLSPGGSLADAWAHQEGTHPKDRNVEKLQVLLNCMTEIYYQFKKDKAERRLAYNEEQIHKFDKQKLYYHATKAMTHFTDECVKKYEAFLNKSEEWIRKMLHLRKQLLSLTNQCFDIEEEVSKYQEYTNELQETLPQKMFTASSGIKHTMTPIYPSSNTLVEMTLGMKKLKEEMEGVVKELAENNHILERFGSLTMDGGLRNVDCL
# [2] = target: T2, TGF-beta receptor type-1 (Homo sapiens) (UniProt P36897); details: at 1 µM
# T2 sequence (whole entry): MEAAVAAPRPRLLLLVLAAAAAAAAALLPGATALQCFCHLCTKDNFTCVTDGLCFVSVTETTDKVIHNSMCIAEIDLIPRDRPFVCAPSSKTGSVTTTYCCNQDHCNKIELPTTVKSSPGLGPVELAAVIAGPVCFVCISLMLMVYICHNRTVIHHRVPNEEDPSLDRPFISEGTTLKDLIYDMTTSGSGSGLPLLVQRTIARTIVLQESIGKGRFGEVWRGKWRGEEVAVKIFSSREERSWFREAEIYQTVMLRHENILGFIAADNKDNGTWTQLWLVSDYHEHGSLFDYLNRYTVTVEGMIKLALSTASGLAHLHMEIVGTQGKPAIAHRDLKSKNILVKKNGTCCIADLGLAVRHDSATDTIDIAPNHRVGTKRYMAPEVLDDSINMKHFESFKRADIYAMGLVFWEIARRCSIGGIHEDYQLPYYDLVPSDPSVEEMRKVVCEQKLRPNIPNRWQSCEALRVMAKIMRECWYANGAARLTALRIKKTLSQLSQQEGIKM
# [3] = target: T2, TGF-beta receptor type-1 (Homo sapiens); details: at 10 µM
# [4] = target: Insulin-like growth factor 1 receptor (Homo sapiens) (UniProt P08069); details: at 1 µM
# Chain of Insulin-like growth factor 1 receptor (Homo sapiens) (P08069 31-736 limits assumed): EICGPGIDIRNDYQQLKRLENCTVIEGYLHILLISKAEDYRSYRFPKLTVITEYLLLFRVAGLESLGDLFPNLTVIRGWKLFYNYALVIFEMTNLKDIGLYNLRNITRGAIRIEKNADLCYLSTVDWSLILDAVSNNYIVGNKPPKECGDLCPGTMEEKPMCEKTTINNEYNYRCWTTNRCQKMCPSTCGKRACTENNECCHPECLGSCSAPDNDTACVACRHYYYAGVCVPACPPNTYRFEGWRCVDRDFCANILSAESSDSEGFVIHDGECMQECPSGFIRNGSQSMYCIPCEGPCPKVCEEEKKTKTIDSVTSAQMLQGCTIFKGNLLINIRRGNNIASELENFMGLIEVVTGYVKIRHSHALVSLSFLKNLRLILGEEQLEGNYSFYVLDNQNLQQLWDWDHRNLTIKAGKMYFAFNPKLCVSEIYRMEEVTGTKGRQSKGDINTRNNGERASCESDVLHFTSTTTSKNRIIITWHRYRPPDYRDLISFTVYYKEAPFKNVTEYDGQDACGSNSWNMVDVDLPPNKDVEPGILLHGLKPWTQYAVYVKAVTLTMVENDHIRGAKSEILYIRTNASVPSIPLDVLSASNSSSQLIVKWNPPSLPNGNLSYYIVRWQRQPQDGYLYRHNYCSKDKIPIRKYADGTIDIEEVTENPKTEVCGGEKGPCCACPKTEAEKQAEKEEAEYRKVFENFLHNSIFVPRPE
# Chain of Insulin-like growth factor 1 receptor (Homo sapiens) (P08069 741-1367 limits assumed): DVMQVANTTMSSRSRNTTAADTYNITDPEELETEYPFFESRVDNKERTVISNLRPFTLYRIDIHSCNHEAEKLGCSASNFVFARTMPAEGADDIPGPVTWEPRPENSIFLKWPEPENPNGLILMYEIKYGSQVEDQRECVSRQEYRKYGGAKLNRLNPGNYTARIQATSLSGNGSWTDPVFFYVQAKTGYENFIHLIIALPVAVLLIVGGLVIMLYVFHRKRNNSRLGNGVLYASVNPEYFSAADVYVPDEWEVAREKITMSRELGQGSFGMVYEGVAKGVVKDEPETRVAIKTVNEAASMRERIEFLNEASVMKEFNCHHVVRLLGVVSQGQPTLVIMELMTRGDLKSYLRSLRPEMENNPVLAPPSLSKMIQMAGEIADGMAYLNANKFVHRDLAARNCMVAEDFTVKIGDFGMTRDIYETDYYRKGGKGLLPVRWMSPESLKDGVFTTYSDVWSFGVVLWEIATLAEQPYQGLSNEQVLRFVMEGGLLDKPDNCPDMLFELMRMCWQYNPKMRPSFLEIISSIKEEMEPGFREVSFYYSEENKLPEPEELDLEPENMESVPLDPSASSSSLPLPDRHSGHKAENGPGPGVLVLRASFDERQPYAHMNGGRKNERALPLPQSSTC
# [5] = target: Insulin-like growth factor 1 receptor (Homo sapiens) (UniProt P08069); details: at 10 µM
# [6] = target: T3, Inhibitor of nuclear factor kappa-B kinase subunit alpha (Homo sapiens) (UniProt O15111); details: at 1 µM
# T3 sequence (whole entry): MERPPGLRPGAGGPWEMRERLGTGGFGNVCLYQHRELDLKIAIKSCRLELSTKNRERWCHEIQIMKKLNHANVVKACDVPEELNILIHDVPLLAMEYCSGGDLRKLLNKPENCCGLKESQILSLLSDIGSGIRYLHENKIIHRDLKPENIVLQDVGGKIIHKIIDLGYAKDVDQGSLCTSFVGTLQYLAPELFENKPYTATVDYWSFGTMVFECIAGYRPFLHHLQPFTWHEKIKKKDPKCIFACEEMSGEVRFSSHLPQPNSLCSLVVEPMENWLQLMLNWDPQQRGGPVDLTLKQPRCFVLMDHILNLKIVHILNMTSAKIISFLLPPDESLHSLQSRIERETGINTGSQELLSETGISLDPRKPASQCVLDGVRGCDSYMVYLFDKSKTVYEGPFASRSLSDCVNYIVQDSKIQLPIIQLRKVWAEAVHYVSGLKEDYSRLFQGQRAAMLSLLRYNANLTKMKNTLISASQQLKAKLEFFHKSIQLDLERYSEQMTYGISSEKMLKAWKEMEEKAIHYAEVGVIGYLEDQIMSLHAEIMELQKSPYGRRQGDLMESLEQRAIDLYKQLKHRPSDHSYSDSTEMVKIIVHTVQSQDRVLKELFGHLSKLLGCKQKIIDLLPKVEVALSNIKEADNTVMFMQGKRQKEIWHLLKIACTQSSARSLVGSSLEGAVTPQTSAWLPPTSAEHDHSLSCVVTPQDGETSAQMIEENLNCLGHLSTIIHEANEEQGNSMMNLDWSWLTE
# [7] = target: T3, Inhibitor of nuclear factor kappa-B kinase subunit alpha (Homo sapiens); details: at 10 µM
# [8] = target: T4, Inhibitor of nuclear factor kappa-B kinase subunit beta (Homo sapiens) (UniProt O14920); details: at 1 µM
# T4 sequence (whole entry): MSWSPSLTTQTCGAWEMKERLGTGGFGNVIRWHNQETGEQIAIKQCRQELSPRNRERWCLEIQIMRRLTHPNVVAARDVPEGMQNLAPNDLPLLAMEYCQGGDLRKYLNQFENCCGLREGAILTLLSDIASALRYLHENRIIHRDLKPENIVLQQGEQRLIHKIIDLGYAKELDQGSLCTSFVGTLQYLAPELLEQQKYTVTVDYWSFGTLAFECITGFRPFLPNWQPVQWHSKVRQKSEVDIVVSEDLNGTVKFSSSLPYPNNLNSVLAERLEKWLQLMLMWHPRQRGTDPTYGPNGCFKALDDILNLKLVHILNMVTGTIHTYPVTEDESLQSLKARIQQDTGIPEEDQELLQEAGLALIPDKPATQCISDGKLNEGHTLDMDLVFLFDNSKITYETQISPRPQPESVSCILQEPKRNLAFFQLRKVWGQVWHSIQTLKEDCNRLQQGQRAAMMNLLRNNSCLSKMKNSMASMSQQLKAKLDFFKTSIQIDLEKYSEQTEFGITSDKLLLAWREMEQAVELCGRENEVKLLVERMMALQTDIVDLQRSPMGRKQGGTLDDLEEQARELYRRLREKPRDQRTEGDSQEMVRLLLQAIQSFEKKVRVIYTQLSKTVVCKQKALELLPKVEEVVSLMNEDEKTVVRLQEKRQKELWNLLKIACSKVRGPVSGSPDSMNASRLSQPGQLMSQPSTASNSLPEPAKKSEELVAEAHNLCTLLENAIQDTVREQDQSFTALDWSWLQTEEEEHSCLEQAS
# [9] = target: T4, Inhibitor of nuclear factor kappa-B kinase subunit beta (Homo sapiens); details: at 10 µM
# [10] = target: Insulin receptor (Homo sapiens) (UniProt P06213); details: at 1 µM
# Chain of Insulin receptor (Homo sapiens) (P06213 28-758 limits assumed): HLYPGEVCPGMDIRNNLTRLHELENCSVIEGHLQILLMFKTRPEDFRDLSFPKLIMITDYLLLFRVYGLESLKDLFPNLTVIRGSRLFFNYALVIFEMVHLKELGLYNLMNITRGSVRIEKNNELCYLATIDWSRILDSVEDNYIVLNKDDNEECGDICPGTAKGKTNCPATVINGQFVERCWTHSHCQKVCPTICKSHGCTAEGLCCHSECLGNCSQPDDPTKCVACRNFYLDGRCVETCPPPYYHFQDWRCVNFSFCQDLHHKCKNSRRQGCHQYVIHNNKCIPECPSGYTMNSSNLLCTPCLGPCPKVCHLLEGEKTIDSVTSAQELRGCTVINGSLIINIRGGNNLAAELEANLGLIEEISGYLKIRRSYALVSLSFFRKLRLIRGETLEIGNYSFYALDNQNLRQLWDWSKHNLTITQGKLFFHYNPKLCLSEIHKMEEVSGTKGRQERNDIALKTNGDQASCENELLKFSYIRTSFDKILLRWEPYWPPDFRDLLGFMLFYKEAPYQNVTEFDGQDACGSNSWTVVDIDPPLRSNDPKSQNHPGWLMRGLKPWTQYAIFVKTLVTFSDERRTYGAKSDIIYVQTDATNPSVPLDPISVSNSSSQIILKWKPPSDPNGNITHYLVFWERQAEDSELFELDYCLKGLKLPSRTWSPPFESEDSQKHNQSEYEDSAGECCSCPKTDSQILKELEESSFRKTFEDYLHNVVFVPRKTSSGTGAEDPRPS
# Chain of Insulin receptor (Homo sapiens) (P06213 763-1382 limits assumed): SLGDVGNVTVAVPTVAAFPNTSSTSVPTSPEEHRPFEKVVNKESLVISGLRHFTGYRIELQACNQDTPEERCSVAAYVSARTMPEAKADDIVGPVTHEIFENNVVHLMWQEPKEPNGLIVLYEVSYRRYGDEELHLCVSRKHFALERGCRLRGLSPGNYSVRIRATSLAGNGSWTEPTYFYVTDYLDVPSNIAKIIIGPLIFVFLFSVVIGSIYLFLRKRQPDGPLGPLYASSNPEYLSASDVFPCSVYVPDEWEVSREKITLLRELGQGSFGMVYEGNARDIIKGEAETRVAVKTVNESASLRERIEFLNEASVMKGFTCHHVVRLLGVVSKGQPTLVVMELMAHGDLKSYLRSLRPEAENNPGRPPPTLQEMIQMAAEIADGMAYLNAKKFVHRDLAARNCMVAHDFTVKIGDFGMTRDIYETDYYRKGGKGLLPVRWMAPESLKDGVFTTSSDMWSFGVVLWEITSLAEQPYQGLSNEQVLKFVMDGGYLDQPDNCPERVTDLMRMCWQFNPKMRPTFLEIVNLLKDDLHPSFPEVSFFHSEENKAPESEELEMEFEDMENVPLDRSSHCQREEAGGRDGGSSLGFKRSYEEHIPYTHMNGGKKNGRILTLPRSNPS
SMILES,residual activity [1] [%],residual activity [2] [%],residual activity [3] [%],residual activity [4] [%],residual activity [5] [%],residual activity [6] [%],residual activity [7] [%],residual activity [8] [%],residual activity [9] [%],residual activity [10] [%]
Oc1c2ccccc2c2c3c(cccc13)N=N2,11,88,74,92,49,57,21,78,43,81
O=C1NC(=O)c2c1c1c3ccccc3[nH]c1c1[nH]c3cc(Br)ccc3c21,54,100,98,96,99,89,71,77,100,99
CN(C)c1ccc(/C=C2\C(=O)Nc3ccccc32)cc1,45,93,98,105,103,102,120,112,93,99
CCC(=O)Nc1ccc2ncnc(Nc3cccc(Br)c3)c2c1,68,75,94,97,102,121,125,112,97,110
O=C1Nc2ccc(Br)cc2/C1=C\c1cc2c([nH]1)CCCC2,65,,,,,102,115,,,
c1ccc(-c2n[nH]c3c2oc2ccccc23)cc1,55,82,88,,,97,88,,,
c1ccc(-c2n[nH]cc2-c2ccnc3ccccc23)nc1,66,6,0,99,82,,,,,108
O=[N+]([O-])c1ccc(-c2nc(-c3ccc(F)cc3)c(-c3ccncc3)[nH]2)cc1,76,61,59,97,105,119,99,129,111,107
Nc1cccc(-c2cc3c(Oc4cccc(O)c4)ncnc3[nH]2)c1,19,101,56,105,85,88,78,,91,
COc1cc2ncnc(Nc3ccc(NC(=O)c4ccccc4)cc3)c2cc1OC,75,98,,,103,102,96,109,106,
O=C1NC(=O)c2cc(Nc3ccc(F)cc3)c(Nc3ccc(F)cc3)cc21,54,78,76,90,77,111,113,108,95,115
O=C(Nc1cccc(Nc2nccc(Nc3cccc(C(F)(F)F)c3)n2)c1)C1CC1,32,105,72,90,96,113,88,74,52,22
Oc1ccc(Nc2nc(-c3ccc(Cl)cc3)cs2)cc1,80,123,100,103,108,102,134,115,110,112
CC(=O)O/N=C1\C(=C2\C(=O)Nc3cc(Br)ccc32)Nc2ccccc21,14,91,74,102,100,111,108,101,93,118
O=C(O)c1ccc2c3c1cccc3c(=O)n1c3ccccc3nc21,4,111,102,113,107,109,106,112,93,117
COc1cc2ncnc(N3CCN(C(=O)Nc4ccc(Oc5ccccc5)cc4)CC3)c2cc1OC,53,80,76,,,103,,113,115,115
COc1ccc(C(=O)Nc2sc3c(c2C(N)=O)CCCC3)cc1OC,71,71,92,87,88,,113,99,88,105
O=c1cc(-c2cccc3c2Sc2ccccc2S3)oc(N2CCOCC2)c1,80,114,88,105,101,98,93,106,103,105
COc1ccc(CNc2nc(N(CCO)CCO)nc3c2ncn3C(C)C)cc1,55,88,74,94,88,101,102,112,99,99

SMILES,residual activity [1] [%],residual activity [2] [%],residual activity [3] [%],residual activity [4] [%],residual activity [5] [%],residual activity [6] [%],residual activity [7] [%],residual activity [8] [%],residual activity [9] [%],residual activity [10] [%]
COc1cc2ncc(-c3ccccc3)nc2cc1OC,76,,,,,,,95,95,
N#Cc1cnc2cnc(NCc3cccnc3)cc2c1Nc1ccc(F)c(Cl)c1,2,126,123,,,74,58,84,74,136
Cc1ccc(S(=O)(=O)/C=C/C#N)cc1,81,98,81,88,98,100,100,108,107,94
Nc1ccc2ncnc(NCCc3ccc(Oc4ccccc4)cc3)c2c1,62,117,112,116,119,107,101,115,110,139
CNc1cc2c(Nc3cccc(Br)c3)ncnc2cn1,64,87,94,96,94,108,101,92,76,91
Cc1cncc2cccc(S(=O)(=O)N3CCCN(C(=O)CN)C[C@H]3C)c12,55,78,86,,,93,,,,
CN(C)CCCn1cc(C2=C(c3c[nH]c4ccccc34)C(=O)NC2=O)c2ccccc21,22,91,71,110,,101,58,104,82,
CO[C@@H]1[C@H](N(C)C(=O)c2ccccc2)C[C@H]2O[C@]1(C)n1c3ccccc3c3c4c(c5c6ccccc6n2c5c31)C(=O)NC4,1,85,,92,84,101,91,,84,87
O=Nc1c(-c2c(O)[nH]c3ccccc23)[nH]c2ccccc12,1,104,73,40,20,76,57,87,67,17
CCN(CC)C(=O)c1ccc(Nc2nc(OCC3CCCCC3)c3nc[nH]c3n2)cc1,2,82,50,70,16,,,94,69,95
N#CCCc1ccc2c(c1)-c1[nH]c3ccc([N+](=O)[O-])cc3c1CC(=O)N2,13,73,28,,,,,,,118
CC(=O)c1ccc(N2CCOCC2)cc1O,70,83,90,,,,,104,102,
O=C1NC(=O)/C(=C\c2ccc3nccnc3c2)S1,27,92,75,105,89,100,54,102,69,107
O=C(Nc1cccc(Nc2cc(Nc3cccc(C(F)(F)F)c3)ncn2)c1)C1CC1,61,89,77,98,89,108,125,99,96,105
COc1ccc(S(=O)(=O)N(CCO)c2ccccc2CN(C)C/C=C/c2ccc(Cl)cc2)cc1,56,97,92,94,93,117,108,115,110,91
O=C1Nc2ccccc2/C1=C1/Nc2ccccc2/C1=N\OCCC(O)CO (stereo not given),1,77,64,10,10,82,46,104,66,17
N#CC(C#N)=C(N)/C(C#N)=C/c1ccc(O)cc1,72,91,91,,,96,92,99,93,
Cn1cnc2cc3c(Nc4cccc(Br)c4)ncnc3cc21,63,86,85,109,90,92,104,95,94,102
CO[C@H]1C[C@@H]2CC[C@@H](C)[C@@](O)(O2)C(=O)C(=O)N2CCCC[C@H]2C(=O)O[C@H]([C@H](C)C[C@@H]2CC[C@@H](O)[C@H](OC)C2)CC(=O)[C@H](C)/C=C(\C)[C@@H](O)[C@@H](OC)C(=O)[C@H](C)C[C@H](C)/C=C/C=C/C=C/1C,55,82,78,96,74,121,148,104,124,107
